A short description of test [1]: APR_HepG2_CellCycleArrest_24hr: Apredica 24-hour HepG2 Assay for Cell Cycle Arrest (AID 2282905).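 Also: cell cycle arrest scored as ratio of 2N to 4N nuclear DNA content.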 The settings on record: imaging, actives raise or lower the signal. The procedure, abridged: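 HepG2 cells were exposed to compounds at 0.39–200 uM (ten concentrations, duplicate) in 0.5% v/v DMSO for 24 hr. After formaldehyde fixation and Triton permeabilization, Hoechst 33342-stained nuclei were imaged at 20x; DNA content was quantified, with bidirectional fitting against DMSO.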

Test [2] in a line: APR_HepG2_CellLoss_24hr: Apredica 24-hour HepG2 Assay for Cell Loss (AID 2282908).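 As to AC50: fit in both directions so a hit may be cell loss or gain.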 The conditions noted are these: high-content imaging. The procedure, abridged: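 Compounds were tested at 0.39–200 uM in duplicate with 0.5% v/v DMSO final. Cells were then fixed in 3.7% formaldehyde, Hoechst 33342 nuclei were imaged at 20x by HCS, and cell number was fitted bidirectionally against DMSO.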

Test [3] is described as follows: APR_HepG2_MitoticArrest_24hr: Apredica 24-hour HepG2 Assay for Mitotic Arrest (AID 2282910). The conditions noted are these: high-content imaging, actives raise or lower the signal. The procedure, abridged: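 Compounds are dosed onto HepG2 cells across ten concentrations up to 200 uM for 24 hr. Cells are then fixed in 3.7% formaldehyde, permeabilised, and labelled for phospho-histone H3 and nuclei; images are scored by cell cycle analysis and fitted bidirectionally relative to DMSO.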

Test [4] can be described thus: APR_HepG2_MitoMembPot_24hr: Apredica 24-hour HepG2 Assay for Mitochondrial Membrane Potential (AID 2282911). The conditions noted are these: imaging, actives raise or lower the signal. The procedure, abridged:
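Human hepatoma HepG2 cultures received ten compound concentrations up to 200 uM for 24 hr. Membrane-potential dye signal, captured by automated fluorescence microscopy, was scored for gain or loss against DMSO controls.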

A short description of test [5]: APR_HepG2_MitoMass_24hr: Apredica 24-hour HepG2 Assay for Mitochondrial Mass (AID 2282912). The settings on record: high-content imaging, actives raise or lower the signal. The procedure, abridged: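 Human HepG2 liver cells were exposed for 24 hr to compounds at 0.39–200 uM (duplicates, 0.5% v/v DMSO final). They were stained live with 250 nM MitoTracker Red CMXRos for 30 min, fixed in 3.7% formaldehyde, and imaged by HCS fluorescence; signals were fitted bidirectionally against DMSO.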

The nature of test [6]: APR_HepG2_p53Act_24hr: Apredica 24-hour HepG2 Assay for p53 Activation (AID 2282913).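 Also: p53 protein immunofluorescence averaged per cell in HepG2 with Hoechst nuclei.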 The settings on record: high-content imaging, actives raise or lower the signal. The procedure, abridged:
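Automated fluorescence imaging quantifies p53 immunostaining in HepG2 cells after a 24 hr exposure (0.39–200 uM, duplicate, 0.5% DMSO). Nuclei are located by Hoechst 33342 staining.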

Test [7] is described as follows: APR_HepG2_CellCycleArrest_72hr: Apredica 72-hour HepG2 Assay for Cell Cycle Arrest (AID 2282914). The settings on record: high-content imaging, actives raise or lower the signal. The procedure, abridged: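 Cell cycle arrest in HepG2 was scored from nuclear DNA content after 72 hr compound treatment (0.39–200 uM). Activity, either gain or loss, was fitted against the DMSO baseline.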

The nature of test [8]: APR_HepG2_CellLoss_72hr: Apredica 72-hour HepG2 Assay for Cell Loss (AID 2282915). The conditions noted are these: high-content imaging. The procedure, abridged: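 Cell number comes from Hoechst 33342-labelled nuclei, imaged at 20x after 3.7% formaldehyde fixation. Dosing was 0.39–200 uM, ten concentrations in duplicate, 0.5% DMSO final, for 72 h. Bidirectional fit relative to DMSO baseline.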

The nature of test [9]: APR_HepG2_NuclearSize_24hr: Apredica 24-hour HepG2 Assay for Nuclear Size (AID 2282907). The settings on record: high-content imaging, actives raise or lower the signal. The procedure, abridged: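 HepG2 human liver cells were exposed for 24 hr to compounds at 0.39–200 uM (ten concentrations, duplicate) in 0.5% v/v DMSO. They were then formaldehyde-fixed, Triton-permeabilized and Hoechst 33342-stained, and nuclear diameter was imaged at 20x. Bidirectional fits were made against DMSO.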

Test [10] in a line: APR_HepG2_MicrotubuleCSK_24hr: Apredica 24-hour HepG2 Assay for Microtubule CSK Stabilty (AID 2282909). The settings on record: HepG2 microtubule cytoskeleton imaging, actives raise or lower the signal. The procedure, abridged:
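HepG2 cells exposed 24 h to compounds at 0.39–200 uM (duplicate, 0.5% v/v DMSO final), then fixed, permeabilized and immunostained for alpha-tubulin with Hoechst 33342. Cytoskeleton imaged at 20x; bidirectional fit versus DMSO baseline.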

The source made the active and inactive calls. The calls were made as follows: active = hit-call score of the fitted dose curve at least 0.9, where 1 is the maximum; inactive = score below 0.9.

Experimental findings from PubChem BioAssay (EPA / NIEHS) are described below.

A word on the AC50: it is the midpoint of the concentration-response curve, whichever way the signal moves.

As for `O=C(NC(=O)c1c(F)cccc1F)Nc1cc(Cl)c(OC(F)(F)C(F)F)c(Cl)c1`, the result in [1], in [2], in test [3], in test [4], in [5] and in test [6] was inactive. Also, the result in [7] and in test [8] was inactive.
For the molecule `Clc1ccc(C(c2ccccc2Cl)C(Cl)(Cl)Cl)cc1` (stereo not given), the AC50 in test [1] is 52.2 µM (active); in test [2], 70.5 µM (active); in test [5], 65.7 µM (active); in [6], 75.5 µM (active); in test [7], 24.6 µM (active); in test [8], 70.6 µM (active). For the same molecule, the call in test [4] was inactive.
Regarding `O=S(=O)(O)C(F)(F)C(F)(F)C(F)(F)C(F)(F)C(F)(F)C(F)(F)F`, the call in [1], in test [9], in [2], in [3], in test [4] and in test [5] was inactive. Besides, the result in test [6], in [7] and in test [8] was inactive.
On to `Oc1c(Cl)c(Cl)c(Cl)c(Cl)c1Cl`, for which the AC50 in test [1] is 86.7 µM (active); in test [7], 60.8 µM (active); in test [8], 55.9 µM (active). Besides, the result in test [9], in test [2], in test [3], in test [4], in [5] and in [6] was inactive.
Regarding `CCC(=O)O[C@H]1CC[C@H]2[C@@H]3CCC4=CC(=O)CC[C@]4(C)[C@H]3CC[C@]12C`, the call in test [1], in test [10], in test [4], in test [6] and in test [7] was inactive. For the same molecule, the figures for the AC50 in test [2], in test [5] and in [8] were 107 µM (active), 107 µM (active) and 125 µM (active), respectively.
For `CCCCCCCCOC(=O)c1ccccc1C(=O)OCCCCCCCC`, the call in test [1], in [9], in test [2], in [3], in test [4] and in test [5] was inactive. Further, the molecule was called inactive in [6], in test [7] and in test [8].
For `Cc1ccc(O)c(C)c1`, the molecule was classed as inactive in [1], in test [2], in test [4], in test [5], in test [6] and in test [7]. The call in test [8] was inactive.
With `CCCCCCCCCc1ccc(O)cc1`, the call in [1], in test [2], in [10], in test [3], in [4] and in test [5] was inactive. Also, the result in test [6], in test [7] and in test [8] was inactive.
Turning to `Nn1cnnc1`, the outcome in [1], in [9], in [2], in [3], in [4] and in [5] was inactive. Besides, the outcome in [6], in test [7] and in [8] was inactive.
